Measurements reported in PubChem BioAssay (NCI).
This is part of a sample that, as a whole, favours compounds with a hit. Of some 83,000 tested, about 20% had one in any assay.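 Results are percent growth after 48 hours of single-concentration exposure. 100 means growth as in untreated cells, lower positive values show inhibition; negative values down to -100 show cell death.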 Values without a mark were called inactive. Active and inactive are the calls of the source. Rule for the calls: active = growth percent below 10; inactive = the rest.

tested on: SF-539 CNS; experiment: NCI-60 one-dose screen, 48 h (100 = growth as untreated, 0 = no growth, -100 = all killed); conditions: 10 µM unless noted

Compound	growth
CC1(C)C(N(O)C(=O)Nc2ccc(Cl)cc2)N(c2ccc(Cl)cc2)C(=O)N1CC(=O)N/N=C/C=C/c1ccc([N+](=O)[O-])o1 (centres undefined)	-73.3% (active)
Oc1ccc(-c2cnc(-c3ccccc3)[nH]2)c(O)c1	107%
NC(N)=N/N=C\c1cccc(OCc2ccccc2)c1	77.5%
CCCCn1c(-c2ccc(F)cc2)nc2cc(OC)c(OC)cc2c1=O	101%
O=C(Nc1ccccc1)C(CCCCN1C(=O)c2ccccc2C1=O)N1C(=O)c2ccccc2C1=O (centres undefined)	111%
Cc1[nH]n(C(=O)c2ccncc2)c(=O)c1N=Nc1ccc(O)c(C(=O)O)c1	100%
COc1cc2c(cc1OC)C(=O)OC2	97%
Cc1cc2nc3c(=O)[nH]c(=O)nc-3n(CC=O)c2cc1C	93.6%
COC(=O)C1(C)COP(=O)(NC23CC4CC(CC(C4)C2)C3)OC1 (centres undefined)	110%
Cc1nc([C@H]2CC[C@H]3[C@@H]4CCC5=CC(=O)CC[C@]5(C)[C@H]4CC[C@]23C)cs1	93.4%
O=C1OCC2=C1C(c1cccc(Br)c1)c1cc3c(cc1N2CCO)OCCO3 (centres undefined)	0.257% (active)
C=CCn1c(SCC(=O)Nc2ccc(C(=O)/C=C/c3ccc(Cl)cc3)cc2)nnc1-c1ccc(Cl)cc1	99.2%
CCc1ccc2c(c1)N(CCO)C1=C(C(=O)OC1)C2c1cccc(Cl)c1 (centres undefined)	-12.6% (active)
COc1ccc2c(c1)N(CCO)C1=C(C(=O)OC1)C2c1cccc(Br)c1 (centres undefined)	-6.97% (active)
